High-throughput results (PubChem)
Tau fibril ThT = inhibitors of human tau fibril formation, thioflavin T binding; P10636; recombinant tau K18 P301L, heparin-induced fibrillization, ThT fluorescence; Potency, µM (highest dose often 57.4 µM), for inactives: at the top dose activity, negative = inhibition, most hits filed as inhibitors; 2.1% of 270,000 active; AID 1460; also: nearly all actives have a fitted effect of over 55% in size
Target sequence (P10636 561-689 P618L limits assumed): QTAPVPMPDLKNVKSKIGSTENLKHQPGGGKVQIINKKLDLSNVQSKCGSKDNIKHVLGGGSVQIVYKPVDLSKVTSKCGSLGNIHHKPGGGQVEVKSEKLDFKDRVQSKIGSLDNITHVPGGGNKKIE
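K18 P301L tau (15 uM + 0.24 uM Alexa 594-tagged), heparin 20 uM, NaOAc pH 7, 6 h 37 C; ThT 30 uM, 1 h RT, ex 450/em 510 nm.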
Tau fluor counter = counter-screen for tau fibril formation inhibitors | tau K18 P301L Alexa594 fluorescence, heparin fibrillization | Potency, µM (highest dose often 57.7 µM), inactives show top-dose activity change, negative = decrease | AID 1463 | 0.93% of 280,000 active; also: nearly all actives have a fitted effect of over 55% in size
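Human tau K18 P301L (15 uM unlabeled, 0.24 uM Alexa 594-labeled) in 100 mM sodium acetate pH 7 with 20 uM heparin, 6 hr at 37 C. ThT 30 uM added, 1 hr ambient; Alexa 594 FP and total fluorescence read at 555/632 nm.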
Sfp PPTase inh = inhibitors of Bacillus subtilis Sfp phosphopantetheinyl transferase | Potency, µM, inactives show largest response in the series, negative = inhibition, usual class: inhibitors | AID 1490 | Q9F4F7 | Biochemical Sfp PPTase activity, qHTS | 3.5% of 310,000 active;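 also: the enzyme is Sfp with the accession as filed and its product quenches rhodamine fluorescence; 0% = enzyme reaction without inhibitor and -100% = no enzyme wells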
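Fluorescence-quenching assay: 15 nM Sfp-PPTase preincubated 15 min at room temperature with compound, then 5 uM rhodamine-CoA and 12.5 uM BHQ-2-labelled YbbR peptide added. Fluorescence (ex 525/em 598 nm) read at start and after 30 min; difference gives rate.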
PLK1 PBD block = PLK1 (human) polo-box domain binding inhibition; P53350; Plk1 PBD binding of FITC phosphopeptide, fluorescence polarization; Potency, µM, without a hit: max response, negative = inhibition, actives largely listed as inhibitors; 2.8% of 360,000 active; AID 720504; also: series mostly up to about 57 µM; nearly all actives have a fitted effect of over 65% in size
Target sequence (P53350 whole entry, looked up, the tested form may be a part): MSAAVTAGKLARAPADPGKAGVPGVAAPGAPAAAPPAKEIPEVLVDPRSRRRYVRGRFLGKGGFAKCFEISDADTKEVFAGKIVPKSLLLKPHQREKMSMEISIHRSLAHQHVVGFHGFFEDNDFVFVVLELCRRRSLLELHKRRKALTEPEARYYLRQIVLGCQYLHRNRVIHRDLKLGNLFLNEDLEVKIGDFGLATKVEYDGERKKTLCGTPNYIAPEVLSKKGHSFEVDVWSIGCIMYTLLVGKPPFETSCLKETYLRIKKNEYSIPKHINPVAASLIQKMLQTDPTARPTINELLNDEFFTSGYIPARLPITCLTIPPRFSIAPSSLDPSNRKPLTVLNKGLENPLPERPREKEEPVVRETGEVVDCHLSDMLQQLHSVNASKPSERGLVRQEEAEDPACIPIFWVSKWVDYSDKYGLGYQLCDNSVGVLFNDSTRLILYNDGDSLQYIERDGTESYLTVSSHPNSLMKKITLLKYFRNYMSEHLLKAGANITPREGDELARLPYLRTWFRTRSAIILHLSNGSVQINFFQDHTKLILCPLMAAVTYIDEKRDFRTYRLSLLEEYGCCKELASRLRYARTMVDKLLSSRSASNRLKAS
Tau FP inhib = blocks human tau fibril formation measured by polarization; P10636; Potency, µM (titrated, usually from 57.7 µM), without a hit: at the highest dose activity, negative = inhibition, most hits filed as inhibitors; 0.39% of 280,000 active; K18 P301L tau heparin fibrillization, Alexa594 FP, 6 h; AID 1468; also: nearly all actives have a fitted effect of over 55% in size
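Heparin (20 uM) drove fibril formation of recombinant tau K18 P301L, 15 uM unlabeled with 0.24 uM Alexa 594 label, for 6 hr at 37 C in 100 mM sodium acetate pH 7. Fluorescence polarization (555/632 nm) read 1 hr after 30 uM ThT.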
VDR inh = inhibitors of human vitamin D receptor. AID 504847. VDR-SRC2-3 peptide fluorescence polarization, 2 h. Potency, µM, without a hit: max response, negative = inhibition, actives largely listed as inhibitors. 0.93% of 400,000 active. P11473
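VDR–SRC2-3 interaction, FP format. Cmpds 23 nl via pintool, brief spin, 2 h ambient incubation.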
An asterisk follows results filed as active; ? = inconclusive; nt = not tested or not shown; [ ] = remark or other dose. In the library only some 6% were active in any assay of this set; here they are far more common. Calls follow the shape of the dose curve; as a rule, active = well fitted curve in the direction sought with a large enough effect; inconclusive = small, poorly fitted or top-dose-only effect, or another doubt; inactive = no such curve, though single readings can be large; an effect the other way counts as inactive or inconclusive. Unless noted, % is scaled to controls: 0 for no effect and ±100 for the full control effect; potency is read from the fitted curve at half-maximal effect.

SMILES | Tau fibril ThT | Tau fluor counter | Sfp PPTase inh | PLK1 PBD block | Tau FP inhib | VDR inh
CCOc1cc(CNC(=O)NC2COc3ccccc3C2)cc(OCC)c1OCC (centres undefined) | -12.2% | -12.1% | nt | nt | 0.0% | 13.3%
N#Cc1cnc(NN)nc1 | -20.1% | -3.4% | 6.31µM* | -11.5% | -10.8% | -4.5%
Cn1c(=O)[nH]c(=O)c2c1[nH]c(=S)n2Cc1ccc(Cl)cc1 | nt | nt | 8.91µM* | 11.9µM* | nt | ?
CO/N=C/c1ccc(Sc2ccccc2)c([N+](=O)[O-])c1 | ? | ? | -16.3% | -4.3% | -3.8% | 2.7%
NC(C(=O)O)C(CC(=O)O)c1ccc(Cl)cc1 (centres undefined) | 4.8% | 0.5% | 50.1µM* | nt | 3.0% | 1.9%
Fc1ccc(Nc2ncncc2-c2ccccc2C(F)(F)F)cc1 | nt | nt | 79.4µM* | nt | nt | ?
CN1C(=O)C2(SCC(=O)N2c2ccc(F)cc2)c2ccccc21 (centres undefined) | 7.8% | 11.1% | nt | nt | 5.3% | 21.3%
COc1cccc2cc(-c3cc(=O)oc4cc(C)c(OCC(C)=O)cc34)oc12 | nt | nt | 10.2% | 16.8µM* | nt | -17.1%
COc1ccc2c(c1)O[C@@H](c1cccc(C(F)(F)F)c1)[C@H](OC(=O)Nc1cc(OC)c(OC)c(OC)c1)C2=O | -1.0% | -18.5% | -1.1% | nt | 3.5% | 3.9%
O=C(Cn1cc(C(F)(F)F)ccc1=O)N/N=C/c1ccccc1O | -1.1% | -1.8% | 14.9% | 29.9µM* | 2.6% | ?
O=C(O)c1cc(N/N=C/c2ccc(-c3ccccc3)cc2)ccc1Cl | nt | nt | -19.9% | 9.47µM* | nt | ?
O=C(CSc1nnc(C2COc3ccccc3O2)o1)N1CCCC1 (centres undefined) | -5.5% | -4.9% | ? | 21.2µM* | -11.4% | ?
O=C(Nc1ccccc1Cl)c1ccc(F)c(S(=O)(=O)NCc2ccc(Cl)c(Cl)c2)c1 | -10.7% | ? | nt | nt | ? | 14.2%
CO/N=C(/C(=O)N[C@H]1C(=O)N2C(C(=O)O)=C(COC(C)=O)CSC12)c1csc(N)n1 (some centres undefined) | ? | -12.6% | -32.2% | nt | -14.7% | ?
O=C(Nc1ccc(OC(F)F)cc1)Nc1cccc(C(F)(F)F)c1 | -5.4% | ? | -5.4% | -3.5% | 25.1µM* | -9.9%
CN1C(=O)[C@@](O)(c2cn(C)c3ccccc23)c2cc(Br)ccc21 | nt | nt | nt | -2.6% | nt | nt
Cc1ccc(C)c(NC(=O)c2nnn(Cc3ccc(F)cc3Cl)c2N)c1 | 2.4% | ? | nt | nt | ? | 1.4%
O=C(NNC(=S)NC1CCCCC1)c1sc2ccccc2c1Cl | ? | ? | -3.7% | 21.2µM* | ? | -20.2%
C[C@@H]1[C@H]2CC[C@@H]3[C@@H]4CC=C5C[C@@H](N(C)C)CC[C@]5(C)[C@@H]4CC[C@@]32CN1C | nt | nt | 23.2% | nt | nt | 11.4%
Nc1ccc(S(=O)(=O)Nc2nc3ccccc3o2)cc1 | nt | nt | 50.1µM* | ? | nt | 4.3%
Cc1cc(C)nc(SCc2nnc(SCC(=O)Nc3ccccc3C)n2Cc2ccco2)n1 | -2.8% | -6.5% | 50.1µM* | -14.2% | -7.2% | 0.3%
CC(C1CC1)N(Cc1ccccc1)C(=S)Nc1ccccc1 (centres undefined) | 4.8% | 3.1% | 20.4% | -14.2% | -2.4% | -14.3%
Cc1ccc(C(=O)Oc2ccccc2N2C(=O)C3CCC(C)CC3C2=O)cc1 (centres undefined) | -16.7% | -9.0% | 2.3% | 2.5% | 14.1% | 10.9%
CC(=O)c1sc(Nc2nc3cc4c(cc3s2)OCO4)nc1C | 3.16µM* | ? | ? | ? | -0.3% | 0.1%
Cc1ccc([C@@H]2[C@@H]3C(=O)N(C)C(=O)[C@@H]3[C@]3(C)C(=O)N(Cc4ccc(-c5ccccc5)cc4)CC(=O)N23)o1 | nt | nt | 50.1µM* | -16.5% | nt | 1.4%
SMILES | Tau fibril ThT | Tau fluor counter | Sfp PPTase inh | PLK1 PBD block | Tau FP inhib | VDR inh
CS(=O)(=O)N(CC(=O)NCCSCc1ccccc1)c1cc(C(F)(F)F)ccc1Cl | 2.8% | -19.7% | nt | nt | 4.3% | -19.0%
CCOC(=O)C1=C(c2ccccc2)NC(N)=NC1c1ccc(OCc2ccc(C(=O)OC)cc2)cc1 (centres undefined) | ? | -24.6% | 79.4µM* | -8.2% | -5.3% | -6.6%
COc1cccc(C(=O)NC2C(=O)N3C(C(=O)O)=C(COC(C)=O)CSC23)c1 (centres undefined) | nt | nt | nt | 21.2µM* | nt | ?
CC(C)CN(CCCNC(=O)c1cc(-c2ccc(Br)s2)nc2ccccc12)CC(C)C | 10.8% | -0.2% | nt | nt | -10.4% | -10.2%
COc1ccc(NC(=O)CN2CCN(C(=O)c3ccco3)CC2)c(OC)c1 | -3.5% | -4.4% | 11.4% | -5.2% | -4.1% | -5.5%
O=C(NCCc1ccccc1Cl)c1ccc(Cn2c(=O)c3cccn3c3cccnc32)cc1 | ? | -10.8% | nt | nt | ? | 11.9%
O=CN1CCCN(Cc2nc(-c3cccc(Cl)c3)no2)CC1 | -0.9% | -7.3% | 6.9% | -1.0% | -2.3% | 3.0%
COc1cc(NC(=O)C2C3C=CC(C3)C2C(=O)O)ccc1NC(=O)c1ccccc1 (centres undefined) | nt | nt | 89.1µM* | -11.7% | nt | -7.9%
O=C1CSC(=S)N1c1ccc(F)cc1 | nt | nt | -15.8% | nt | nt | nt
CCc1csc(CCNC(=O)C2CCC(=O)N(Cc3cccc(C(F)(F)F)c3)C2)n1 (centres undefined) | nt | nt | 11.5% | 3.2% | nt | 1.3%
CC1(C)OC(=O)C2=C(C[C@@H](C3CCCCC3)O[C@H]2c2ccc(F)cc2)O1 | nt | nt | nt | -5.8% | nt | nt
CC1CC=CC2C1C(=O)N(Cc1ccccc1)C2c1ccc(-c2cc3ccccc3s2)cc1F (centres undefined) | nt | nt | 9.4% | nt | nt | -23.1%
O=S(=O)(Nc1ccc(O)c(NS(=O)(=O)c2ccccc2)c1)c1ccccc1 | nt | nt | 39.8µM* | -9.9% | nt | 5.1%
O=C(/C=C\c1ccccc1[N+](=O)[O-])Nc1ccccc1 | ? | -13.4% | 17.8% | -4.7% | 7.3% | -11.7%
Cc1[nH]c2ccccc2c1CCN(Cc1cccs1)C(=S)Nc1ccccc1 | -10.1% | 11.2µM*[quencher] | 42.2% | -3.7% | 9.8% | ?
COc1ccc(N2CCN(C(=O)COC(=O)COc3cc(C)cc(C)c3)CC2)cc1 | nt | nt | nt | -4.0% | nt | -21.6%
CCc1ccc(CN2CCC(n3nccc3NC(=O)c3ccccc3Cl)CC2)cc1 | nt | nt | 9.5% | 2.3% | nt | -23.3%
CC(C)(C)Cc1nnc(NS(=O)(=O)c2ccccc2)s1 | -7.9% | -8.6% | -2.5% | 26.7µM* | -1.7% | -13.0%
CN(CC(=O)NC(=O)NCc1ccco1)Cc1nc2ccccc2c(=O)[nH]1 | -13.2% | 2.6% | 89.1µM* | -21.6% | -10.9% | 3.1%
O=C(COc1cccc(C(F)(F)F)c1)N1CCN(c2ccccc2O)CC1 | -9.0% | -19.9% | 18.4% | -6.6% | 9.2% | 18.8%
CCNC(=S)N1CCNC(=O)C1CC(=O)OC (centres undefined) | -3.9% | -6.9% | 79.4µM* | -1.7% | 1.8% | -21.7%
CCc1noc(C)c1C(=O)N(Cc1ccccc1)c1c(N)n(CCOC)c(=O)[nH]c1=O | nt | nt | nt | -1.0% | nt | -1.6%
